Data published in the supplement of paper PMC10849652.
The full data set covers some 7,900 targets. This sample favours those with a hit. About 0.6% of all pairs of compound and target were hits. Unmarked numbers belong to inactive results.

Each target was assayed with CN1CCN(c2nc(C3=C(c4c[nH]c5ccccc45)C(=O)NC3=O)c3ccccc3n2)CC1 [sotrastaurin] (assay: log2 fold change, soluble protein after heating vs DMSO (PISA); higher = thermal stabilisation; K562 cells, 10 uM, 30 min; active = over 0.2 and 3.5 SD of the protein, either way, in both replicates (recomputed)).
Outline: (§1)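 Quantification of soluble protein used TMTpro 16plex LC-MS/MS, with channel sums equalised. Samples were the supernatant after 21,000xg for 90 min of pooled aliquots from K562 cells (2×10^6 cells/mL) treated with 10 μM compound for 30 min, heated for 3 min over 48°C-58°C, and extracted in PBS with 0.5% NP-40 at 4°C. Values, from duplicates, describe thermal stability against control samples on a log2 fold-change scale.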

Sequence of UniProt Q8NCE2 (Q8NCE2 whole entry, looked up): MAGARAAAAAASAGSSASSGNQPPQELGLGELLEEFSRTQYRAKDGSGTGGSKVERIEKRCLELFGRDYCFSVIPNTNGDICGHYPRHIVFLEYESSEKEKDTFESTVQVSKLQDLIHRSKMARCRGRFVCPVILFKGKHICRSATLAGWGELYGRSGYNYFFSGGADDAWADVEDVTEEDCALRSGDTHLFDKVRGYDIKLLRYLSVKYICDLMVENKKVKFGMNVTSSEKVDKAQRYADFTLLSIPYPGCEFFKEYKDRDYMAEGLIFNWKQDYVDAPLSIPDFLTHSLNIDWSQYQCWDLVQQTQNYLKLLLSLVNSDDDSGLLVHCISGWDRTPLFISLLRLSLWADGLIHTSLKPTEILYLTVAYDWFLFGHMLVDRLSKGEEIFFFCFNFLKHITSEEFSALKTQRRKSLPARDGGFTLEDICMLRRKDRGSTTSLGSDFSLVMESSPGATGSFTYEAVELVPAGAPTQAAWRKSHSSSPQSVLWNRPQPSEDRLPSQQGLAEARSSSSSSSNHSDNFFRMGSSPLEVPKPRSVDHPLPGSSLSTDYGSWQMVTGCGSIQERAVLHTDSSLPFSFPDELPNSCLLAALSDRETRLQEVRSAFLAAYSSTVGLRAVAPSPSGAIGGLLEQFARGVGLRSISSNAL
Sequence of UniProt Q12769 (Q12769 whole entry, looked up): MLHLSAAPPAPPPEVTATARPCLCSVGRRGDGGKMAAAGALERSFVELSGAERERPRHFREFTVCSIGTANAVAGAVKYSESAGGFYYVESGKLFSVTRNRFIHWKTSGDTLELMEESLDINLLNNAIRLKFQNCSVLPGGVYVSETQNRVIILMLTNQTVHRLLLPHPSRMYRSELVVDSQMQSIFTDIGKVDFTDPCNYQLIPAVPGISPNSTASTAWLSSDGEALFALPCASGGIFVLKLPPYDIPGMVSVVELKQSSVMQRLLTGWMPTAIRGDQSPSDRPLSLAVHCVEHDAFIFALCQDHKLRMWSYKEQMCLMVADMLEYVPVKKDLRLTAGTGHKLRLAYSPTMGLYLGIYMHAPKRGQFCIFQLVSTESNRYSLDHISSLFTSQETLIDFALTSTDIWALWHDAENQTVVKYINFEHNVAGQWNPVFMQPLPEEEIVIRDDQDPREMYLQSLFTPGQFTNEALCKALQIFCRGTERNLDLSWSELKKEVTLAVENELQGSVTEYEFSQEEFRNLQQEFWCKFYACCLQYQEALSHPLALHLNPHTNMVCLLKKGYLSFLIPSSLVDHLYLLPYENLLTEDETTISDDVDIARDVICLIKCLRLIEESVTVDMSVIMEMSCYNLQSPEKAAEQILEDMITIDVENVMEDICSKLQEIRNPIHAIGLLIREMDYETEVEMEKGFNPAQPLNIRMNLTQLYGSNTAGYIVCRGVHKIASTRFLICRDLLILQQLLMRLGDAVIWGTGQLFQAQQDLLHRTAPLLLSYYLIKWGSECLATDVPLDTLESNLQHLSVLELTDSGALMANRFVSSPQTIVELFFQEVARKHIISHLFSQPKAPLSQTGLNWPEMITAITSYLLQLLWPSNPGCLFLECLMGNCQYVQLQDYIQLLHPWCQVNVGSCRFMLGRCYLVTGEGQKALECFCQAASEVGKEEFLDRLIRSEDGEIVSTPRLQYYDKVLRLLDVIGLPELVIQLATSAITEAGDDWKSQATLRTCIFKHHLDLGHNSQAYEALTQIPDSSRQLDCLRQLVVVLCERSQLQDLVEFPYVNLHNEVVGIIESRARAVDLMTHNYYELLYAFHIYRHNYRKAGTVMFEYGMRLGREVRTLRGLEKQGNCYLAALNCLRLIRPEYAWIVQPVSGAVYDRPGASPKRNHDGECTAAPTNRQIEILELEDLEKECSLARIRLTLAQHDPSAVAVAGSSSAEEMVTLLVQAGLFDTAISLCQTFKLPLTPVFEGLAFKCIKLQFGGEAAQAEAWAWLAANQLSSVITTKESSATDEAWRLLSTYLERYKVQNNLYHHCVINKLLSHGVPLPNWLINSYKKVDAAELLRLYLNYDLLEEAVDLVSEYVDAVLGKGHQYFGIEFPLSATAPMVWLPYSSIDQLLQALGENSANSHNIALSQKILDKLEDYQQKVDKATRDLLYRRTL
Sequence of UniProt Q92692 (Q92692 whole entry, looked up): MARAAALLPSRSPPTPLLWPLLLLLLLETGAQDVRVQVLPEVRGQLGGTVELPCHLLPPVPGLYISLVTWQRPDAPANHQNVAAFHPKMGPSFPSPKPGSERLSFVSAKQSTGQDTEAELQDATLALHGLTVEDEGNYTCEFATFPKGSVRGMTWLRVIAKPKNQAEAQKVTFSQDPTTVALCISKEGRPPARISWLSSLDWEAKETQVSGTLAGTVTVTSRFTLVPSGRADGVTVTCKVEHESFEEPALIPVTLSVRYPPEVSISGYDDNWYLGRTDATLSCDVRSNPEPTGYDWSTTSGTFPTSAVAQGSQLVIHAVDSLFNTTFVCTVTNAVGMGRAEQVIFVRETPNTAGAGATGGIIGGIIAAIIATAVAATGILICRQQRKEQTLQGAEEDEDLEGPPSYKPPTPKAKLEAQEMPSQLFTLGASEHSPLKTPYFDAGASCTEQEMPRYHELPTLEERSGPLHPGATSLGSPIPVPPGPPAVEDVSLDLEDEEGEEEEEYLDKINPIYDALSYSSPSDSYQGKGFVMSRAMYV
Sequence of UniProt Q14978 (Q14978 whole entry, looked up): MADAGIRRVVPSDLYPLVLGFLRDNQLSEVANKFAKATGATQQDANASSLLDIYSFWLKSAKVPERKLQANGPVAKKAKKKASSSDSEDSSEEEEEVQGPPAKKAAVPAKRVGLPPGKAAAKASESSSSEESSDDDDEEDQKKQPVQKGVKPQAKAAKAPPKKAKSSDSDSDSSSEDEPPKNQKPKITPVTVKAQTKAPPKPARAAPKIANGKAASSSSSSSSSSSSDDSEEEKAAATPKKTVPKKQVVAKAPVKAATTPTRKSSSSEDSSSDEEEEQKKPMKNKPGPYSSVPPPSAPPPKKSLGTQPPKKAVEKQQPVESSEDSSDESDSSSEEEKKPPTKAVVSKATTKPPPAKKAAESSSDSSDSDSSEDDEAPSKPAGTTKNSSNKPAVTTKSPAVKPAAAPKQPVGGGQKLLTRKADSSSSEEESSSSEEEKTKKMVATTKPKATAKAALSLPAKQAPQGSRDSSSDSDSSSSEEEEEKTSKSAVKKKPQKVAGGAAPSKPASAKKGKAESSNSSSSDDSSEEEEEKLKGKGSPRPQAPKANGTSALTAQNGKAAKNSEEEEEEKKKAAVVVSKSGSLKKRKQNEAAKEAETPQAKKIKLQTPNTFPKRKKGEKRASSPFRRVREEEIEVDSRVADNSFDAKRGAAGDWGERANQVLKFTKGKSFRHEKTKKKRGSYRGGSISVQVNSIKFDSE
Sequence of UniProt Q13952 (Q13952 whole entry, looked up): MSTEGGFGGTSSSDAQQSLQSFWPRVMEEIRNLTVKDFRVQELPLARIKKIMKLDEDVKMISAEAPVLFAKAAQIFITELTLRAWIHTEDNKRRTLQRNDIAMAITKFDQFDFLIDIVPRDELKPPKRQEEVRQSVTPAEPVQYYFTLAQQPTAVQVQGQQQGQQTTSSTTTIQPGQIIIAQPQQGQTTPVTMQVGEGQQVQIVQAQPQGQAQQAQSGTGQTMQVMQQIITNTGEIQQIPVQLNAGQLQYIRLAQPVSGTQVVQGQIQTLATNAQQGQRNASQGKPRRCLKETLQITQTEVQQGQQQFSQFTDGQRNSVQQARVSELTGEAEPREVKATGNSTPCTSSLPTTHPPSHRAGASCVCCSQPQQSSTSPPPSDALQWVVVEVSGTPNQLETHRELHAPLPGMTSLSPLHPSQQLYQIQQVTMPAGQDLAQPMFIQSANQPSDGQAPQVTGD
Sequence of UniProt P49757 (P49757 whole entry, looked up): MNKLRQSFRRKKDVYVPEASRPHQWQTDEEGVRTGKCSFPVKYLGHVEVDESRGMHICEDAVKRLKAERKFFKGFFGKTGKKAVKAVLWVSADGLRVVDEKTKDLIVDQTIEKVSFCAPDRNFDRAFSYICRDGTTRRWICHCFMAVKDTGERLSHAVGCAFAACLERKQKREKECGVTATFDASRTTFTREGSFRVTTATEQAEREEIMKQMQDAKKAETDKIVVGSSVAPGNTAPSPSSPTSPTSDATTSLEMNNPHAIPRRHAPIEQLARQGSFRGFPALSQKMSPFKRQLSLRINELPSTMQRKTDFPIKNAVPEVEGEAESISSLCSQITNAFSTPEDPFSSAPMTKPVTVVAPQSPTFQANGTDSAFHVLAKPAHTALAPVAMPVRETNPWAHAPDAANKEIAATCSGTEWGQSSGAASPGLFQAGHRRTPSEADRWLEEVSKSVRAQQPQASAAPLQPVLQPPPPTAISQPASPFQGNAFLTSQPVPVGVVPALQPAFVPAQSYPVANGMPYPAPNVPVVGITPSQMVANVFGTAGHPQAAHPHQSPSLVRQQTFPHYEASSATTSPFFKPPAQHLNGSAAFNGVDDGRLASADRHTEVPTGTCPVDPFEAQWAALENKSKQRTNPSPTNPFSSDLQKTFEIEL
Sequence of UniProt O00483 (O00483 whole entry, looked up): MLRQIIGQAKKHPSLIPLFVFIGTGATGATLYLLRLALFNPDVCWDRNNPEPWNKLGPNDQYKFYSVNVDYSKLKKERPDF
Sequence of UniProt Q8WVJ2 (Q8WVJ2 whole entry, looked up): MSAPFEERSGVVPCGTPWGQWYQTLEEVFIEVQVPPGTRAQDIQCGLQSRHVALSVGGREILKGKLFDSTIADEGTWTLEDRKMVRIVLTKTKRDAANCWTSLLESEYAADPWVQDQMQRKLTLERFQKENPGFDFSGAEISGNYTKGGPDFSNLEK
Sequence of UniProt Q9Y314 (Q9Y314 whole entry, looked up): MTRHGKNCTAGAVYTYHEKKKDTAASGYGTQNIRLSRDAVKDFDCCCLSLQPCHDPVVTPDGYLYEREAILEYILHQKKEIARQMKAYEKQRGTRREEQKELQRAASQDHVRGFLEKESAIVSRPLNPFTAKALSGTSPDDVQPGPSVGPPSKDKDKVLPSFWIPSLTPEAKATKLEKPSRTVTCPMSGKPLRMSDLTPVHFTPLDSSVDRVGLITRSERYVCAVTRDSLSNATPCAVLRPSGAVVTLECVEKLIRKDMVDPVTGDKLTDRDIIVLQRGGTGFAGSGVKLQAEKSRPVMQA

| Target | log2 fold change |
| --- | --- |
| NUDCD2 (UniProt Q8WVJ2) | -0.123 |
| NA, A0A096LPI6 | 0.017 |
| NAP1L1 (UniProt P55209) | -0.039 |
| NCL (UniProt P19338) | 0.013 |
| NUP107 (UniProt P57740) | -0.103 |
| MRPL46 (UniProt Q9H2W6) | -0.073 |
| MRPS22 (UniProt P82650) | -0.122 |
| MSTO1 (UniProt Q9BUK6) | 0.025 |
| NOL11 (UniProt Q9H8H0) | 0.022 |
| NFYC (UniProt Q13952) | 0.012 |
| MTMR14 (UniProt Q8NCE2) | -0.042 |
| NISCH (UniProt Q9Y2I1) | -0.066 |
| NAPG (UniProt Q99747) | -0.075 |
| NDUFA4 (UniProt O00483) | 0.021 |
| NUMB (UniProt P49757) | -0.266 (active) |
| MRPS18B (UniProt Q9Y676) | 0.082 |
| NUP85 (UniProt Q9BW27) | -0.026 |
| MTHFD1 (UniProt P11586) | 0.018 |
| NOSIP (UniProt Q9Y314) | -0.28 |
| NECTIN2 (UniProt Q92692) | 0.047 |

| Target | log2 fold change |
| --- | --- |
| NUP205 (UniProt Q92621) | -0.057 |
| NFATC2IP (UniProt Q8NCF5) | -0.033 |
| NRF1 isoform 4 (UniProt Q16656) | -0.045 |
| MRPS12 (UniProt O15235) | -0.068 |
| MON1B (UniProt Q7L1V2) | -0.028 |
| NEMP1 (UniProt O14524) | -0.012 |
| NDUFAF6 (UniProt Q330K2) | -0.112 |
| NFATC3 (UniProt Q12968) | -0.451 (active) |
| MRPS15 (UniProt P82914) | -0.079 |
| NUP160 (UniProt Q12769) | -0.141 |
| NEU1 (UniProt Q99519) | 0 |
| OGFR (UniProt Q9NZT2) | -0.146 |
| NBN (UniProt O60934) | -0.03 |
| MYH10 isoform 3 (UniProt P35580) | -0.058 |
| MRPS24 (UniProt Q96EL2) | -0.124 |
| NOP2 isoform 4 (UniProt P46087) | -0.007 |
| NEDD4 isoform 4 (UniProt P46934) | -0.026 |
| NOLC1 isoform 2 (UniProt Q14978) | -0.036 |
| PAFAH1B2 (UniProt P68402) | 0.097 |

These targets were tested with CN1CC[C@H](c2c(O)cc(O)c3c(=O)cc(-c4ccccc4Cl)oc23)[C@H](O)C1 [alvocidib] in the same assay as above.
Outline: as §1

| Target | log2 fold change |
| --- | --- |
| NUDCD2 (UniProt Q8WVJ2) | -0.139 |
| NA, A0A096LPI6 | -0.02 |
| NAP1L1 (UniProt P55209) | -0.045 |
| NCL (UniProt P19338) | 0.277 |
| NUP107 (UniProt P57740) | -0.056 |
| MRPL46 (UniProt Q9H2W6) | 0.016 |
| MRPS22 (UniProt P82650) | -0.051 |
| MSTO1 (UniProt Q9BUK6) | -0.001 |
| NOL11 (UniProt Q9H8H0) | 0.089 |
| NFYC (UniProt Q13952) | 0.054 |
| MTMR14 (UniProt Q8NCE2) | -0.059 |
| NISCH (UniProt Q9Y2I1) | -0.054 |
| NAPG (UniProt Q99747) | -0.137 |
| NDUFA4 (UniProt O00483) | 0.022 |
| NUMB (UniProt P49757) | -0.095 |
| MRPS18B (UniProt Q9Y676) | -0.059 |
| NUP85 (UniProt Q9BW27) | -0.023 |
| MTHFD1 (UniProt P11586) | -0.055 |
| NOSIP (UniProt Q9Y314) | -0.098 |
| NECTIN2 (UniProt Q92692) | -0.044 |

| Target | log2 fold change |
| --- | --- |
| NUP205 (UniProt Q92621) | -0.127 |
| NFATC2IP (UniProt Q8NCF5) | -0.107 |
| NRF1 isoform 4 (UniProt Q16656) | -0.159 |
| MRPS12 (UniProt O15235) | -0.001 |
| MON1B (UniProt Q7L1V2) | -0.057 |
| NEMP1 (UniProt O14524) | -0.015 |
| NDUFAF6 (UniProt Q330K2) | -0.025 |
| NFATC3 (UniProt Q12968) | -0.148 |
| MRPS15 (UniProt P82914) | -0.057 |
| NUP160 (UniProt Q12769) | -0.078 |
| NEU1 (UniProt Q99519) | -0.033 |
| OGFR (UniProt Q9NZT2) | -0.04 |
| NBN (UniProt O60934) | -0.197 |
| MYH10 isoform 3 (UniProt P35580) | -0.034 |
| MRPS24 (UniProt Q96EL2) | -0.202 |
| NOP2 isoform 4 (UniProt P46087) | 0.574 |
| NEDD4 isoform 4 (UniProt P46934) | -0.09 |
| NOLC1 isoform 2 (UniProt Q14978) | -0.206 |
| PAFAH1B2 (UniProt P68402) | 0.031 |
